Screening results as filed in PubChem.
IDH1 R132H inh = human IDH1 R132H inhibition; O75874; IDH1-R132H enzyme, NADPH consumption, diaphorase/resazurin fluorescence; Potency, µM (top dose mostly 76.6 µM), inactives show top-dose activity change, negative = inhibition, hits mostly inhibitors; 0.093% of 390,000 active; AID 602179; note: % is set by controls: 0 for no effect and ±100 for the full control effect; nearly all actives have a fitted effect of over 65% in size
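IDH1-R132H (0.5 ug/mL) preincubated 30 min with compound, then NADPH (0.016 mM) and alpha-KG (2 mM) added; 80 min at RT, pH 7.5. Remaining NADPH coupled via diaphorase/resazurin to fluorescence (540/590 nm); concentration-response curves normalized to no-enzyme control.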
Nrf2 inh = inhibitors of Nrf2 signaling; Potency, µM (doses to about 46 µM), without a hit: at the highest dose activity change, negative = inhibition, usual class: inhibitors; A549 ARE-Fluc reporter, luciferase luminescence, 18-24 h; 2.1% of 360,000 active; note: % is set by controls: 0 for no effect and ±100 for the full control effect; nearly all actives have a fitted effect of over 60% in size
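A549 ARE_Fluc cells (5000/well, 5% FBS OPTI-MEM) pre-incubated 2 h, then treated with compounds 18-24 h at 37C/5% CO2 in concentration-response. CellTiter-Fluor viability read first; BugLite luciferase luminescence after 15 min at room temperature gives Nrf2 activity.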
Nrf2 activator = Nrf2 pathway activation; 0.31% of 410,000 active; Potency, µM (series often up to 46.1 µM), for inactives: at the top dose activation, actives largely listed as activators; AREc32 ARE-luciferase reporter (MCF7-derived line), luminescence, 24 h; note: % of control where 0% means no effect; nearly all actives have a fitted effect of over 65% in size
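For detection, Steady-Glo was added and plates sat 30 min at RT; before that, AREc32_Fluc cells grown overnight in OPTI-MEM/5% FBS had been treated with 23 nL compound for 24 hr at 37 deg C.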
A549 tox = A549 cytotoxicity, counter-screen for Nrf2 inhibitors | Potency, µM (series often up to 46 µM), inactives show at the top dose activity change, negative = cytotoxicity, usual class: inhibitors | A549 ARE-Fluc cells, CellTiter-Fluor viability, 18-24 h | 0.16% of 390,000 active | AID 504648; note: % is set by controls: 0 for no effect and ±100 for the full control effect
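A549 ARE_Fluc cells in 5% FBS OPTI-MEM were exposed to compounds in concentration-response for 18-24 h at 37 deg C. Viability was read by CellTiter-Fluor fluorescence (Ex 405/Em 525) after 30 min, before the luciferase read.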
ELG1 repair inh = blocks ELG1-dependent DNA repair in HEK293T cells; HEK293T ELG1-luciferase reporter, luminescence, 16 h; DNA damage induced by 5-fluorouridine; Potency, µM (highest dose often 46.1 µM), for inactives: at the top dose activity change, negative = inhibition, actives largely listed as inhibitors; 2.3% of 330,000 active; AID 504467; note: % is set by controls: 0 for no effect and ±100 for the full control effect; nearly all actives have a fitted effect of over 55% in size
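Luminescence from the luciferase reporter, measured 30 min after ONE-Glo reagent at room temperature, was the read-out. Beforehand, 2,000 cells per well were exposed for 16 hr at 37 °C to 5-fluorouridine together with compound or vehicle.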
ELG1 FLuc counter = luciferase inhibition in cell-free luciferin readout for ELG1 hits; shares compounds with ELG1 repair inh; cell-free firefly luciferase luminescence counter-screen, ViewLux; Potency, µM (top dose mostly 46.1 µM), without a hit: top-dose activity change, negative = inhibition, usual class: inhibitors; 3% of 350 active; AID 624247; note: % is set by controls: 0 for no effect and ±100 for the full control effect
ELG1-Luc inh = inhibits ELG1-dependent DNA repair in HEK293T cells, confirmed; shares compounds with ELG1 repair inh; HEK293T ELG1-luciferase levels, luminescence; cells co-treated with 5-fluorouridine; Potency, µM (top dose mostly 46.1 µM), without a hit: at the highest dose activity change, negative = inhibition, most hits filed as inhibitors; 68% of 670 active; AID 624248; note: % is set by controls: 0 for no effect and ±100 for the full control effect; nearly all actives have a fitted effect of over 55% in size
ELG1 MMS Luc = MMS-stimulated human ELG1 repair inhibition, confirmed. HEK293T luciferase-tagged ELG1 level, MMS stimulated. shares compounds with ELG1 repair inh. 53% of 670 active. AID 624249. Potency, µM (titrated, usually from 46.1 µM), without a hit: top-dose activity change, negative = inhibition, usual class: inhibitors; note: % is set by controls: 0 for no effect and ±100 for the full control effect; nearly all actives have a fitted effect of over 60% in size
ELG1 5FU viab = confirmation of ELG1 repair inhibitors: viability with 5FU; shares compounds with ELG1 repair inh; cell viability with 5-FU, ELG1-dependent repair; Potency, µM (top dose mostly 46.1 µM), for the others: at the top dose activity change, negative = viability loss, most hits filed as cytotoxic; 670 tested, under 10 active; AID 624250;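 note: ELG1-luc HEK293T cells cotreated with 5-fluorouridine at 10 µM final; viability measured 16 h after compound addition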
ELG1 MMS cell = confirmation of ELG1 repair inhibitors: viability with MMS; Cell viability with MMS, ELG1-dependent DNA repair; 33% of 670 active; shares compounds with ELG1 repair inh; Potency, µM (titrated, usually from 46.1 µM), for the others: at the highest dose activity change, negative = viability loss, hits mostly cytotoxic;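 note: ELG1-luc HEK293T cells co-treated with 10 µM MMS; viability read 16 h after compound addition; % is set by controls: 0 for no effect and ±100 for the full control effect; nearly all actives have a fitted effect of over 60% in size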
Cell viab unstim = unstimulated viability counter-screen for ELG1 repair hits; cell viability counter-screen, unstimulated, luminescence; shares compounds with ELG1 repair inh; 8% of 900 active; AID 624252; Potency, µM (titrated, usually from 45.9 µM), for inactives: at the highest dose activity change, negative = loss of viability, usual class: cytotoxic;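 note: compound exposure lasted 16 hours before reading; % is set by controls: 0 for no effect and ±100 for the full control effect; nearly all actives have a fitted effect of over 55% in size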
FLuc biochem = inhibits purified firefly luciferase, counter-screen for ELG1 hits; shares compounds with ELG1 repair inh; AID 624253; purified firefly luciferase, luminescence counter-screen; 10% of 350 active; Potency, µM (doses to about 57.5 µM), without a hit: at the highest dose activity, negative = inhibition, actives largely listed as inhibitors; note: % is set by controls: 0 for no effect and ±100 for the full control effect
* marks the source's active call; other numbers are inactive results; u = inconclusive; x = not tested or not shown. Sampled rows, rich in hits. Any-hit rate of the full collection: about 3.8%. Calls come from the whole dose curve; as a rule, active = well fitted curve in the direction sought with a large enough effect; inconclusive = small, poorly fitted or top-dose-only effect, or another doubt; inactive = no such curve, though single readings can be large; an effect the other way counts as inactive or inconclusive. Potency is the fitted concentration of half-maximal effect.

SMILES | IDH1 R132H inh | Nrf2 inh | Nrf2 activator | A549 tox | ELG1 repair inh | Cell viab unstim | others
CC(=O)c1ccc(OCC(=O)N(C2CCCCC2)C2CCS(=O)(=O)C2)cc1 (stereo not drawn) | 3% | -1% | -1% | -11% | 1% | x
O=C(Cc1nnc(-c2cc3ccccc3[nH]2)s1)Nc1cc(C(F)(F)F)ccc1Cl | x | 3% | x | -5% | x | x
Oc1ccc(Cl)c2cccnc12 | 3% | u | 15% | -1% | x | x
CN1/C(=C\C(=O)C[n+]2ccc3ccccc3c2)C(C)(C)c2ccccc21 | -1% | 10µM* | 7% | u | 1.2µM* | u | ELG1-Luc inh=u;ELG1 MMS Luc=2µM*;ELG1 5FU viab=-6%;ELG1 MMS cell=2.8µM*
COCCNC(=S)N(C)[C@H]1C[C@H]2c3cc(-c4ccccc4)ccc3CCN2C(=O)[C@H]1[C@H](C)O | -4% | x | 3% | x | x | x
CC(=NNC1=NCCN1)c1cnn(C2=NCCN2)c1C | x | x | 0% | x | x | x
COc1ccc(NC(=O)c2nnn(Cc3ccc(Br)cc3F)c2N)c(OC)c1 | 1% | -3% | 0% | 13% | x | x
Cc1ccc(-c2nc3ccccc3n3nnnc23)cc1 | 0% | u | 1% | 7% | u | 3% | ELG1 FLuc counter=59%;FLuc biochem=u
Cc1ccccc1-c1nnc(SCC(=O)Nc2cccnc2Cl)o1 | 2% | u | 0% | 1% | u | 25µM*
CCn1c(SCC(=O)N2CC(C)OC(C)C2)nc2c([nH]c3ccccc32)c1=O (stereo not drawn) | -1% | -28% | 2% | 2% | 3.3µM* | 6% | ELG1-Luc inh=10µM*;ELG1 MMS Luc=-5%;ELG1 5FU viab=u;ELG1 MMS cell=20%
CC(=O)c1c(C)[nH]c(C(=O)Nc2cccc(S(=O)(=O)N3CCCC3)c2)c1C | 0% | u | 21% | -9% | u | u
Cc1cccc(/C=C/c2onc(C)c2S(=O)(=O)N2CCC(C(=O)N3CCCCC3)CC2)c1 | -8% | u | 5% | -6% | 2.9µM* | -14% | ELG1-Luc inh=2.2µM*;ELG1 MMS Luc=u;ELG1 5FU viab=u;ELG1 MMS cell=1%
CCOc1cc(NC(=O)c2ccco2)c(OCC)cc1NC(=O)c1ccco1 | 1% | 3% | 1% | 5% | -9% | x
Cc1cccc(-c2noc(CCC(=O)N3CCN(c4cc(C)ccc4C)CC3)n2)c1 | 10% | u | 4% | 3% | u | 0%
